Results from PubChem BioAssay (NCATS).
“And” between values parts separate entries of the source, which are not always exact repeats. Equal entries are not always repeated. Results filed as inconclusive are left out. Values without a mark were called inactive. Calls follow the shape of the dose curve; as a rule, active = well fitted curve in the direction sought with a large enough effect in the signal ratio, with a control signal flat; inconclusive = small, poorly fitted or top-dose-only effect, or a change in a side signal; inactive = no such curve, though single readings can be large or run the other way; the % refers to the signal ratio.

Target: Glucocorticoid receptor (Homo sapiens) (UniProt P04150)
Sequence (P04150 whole entry, looked up): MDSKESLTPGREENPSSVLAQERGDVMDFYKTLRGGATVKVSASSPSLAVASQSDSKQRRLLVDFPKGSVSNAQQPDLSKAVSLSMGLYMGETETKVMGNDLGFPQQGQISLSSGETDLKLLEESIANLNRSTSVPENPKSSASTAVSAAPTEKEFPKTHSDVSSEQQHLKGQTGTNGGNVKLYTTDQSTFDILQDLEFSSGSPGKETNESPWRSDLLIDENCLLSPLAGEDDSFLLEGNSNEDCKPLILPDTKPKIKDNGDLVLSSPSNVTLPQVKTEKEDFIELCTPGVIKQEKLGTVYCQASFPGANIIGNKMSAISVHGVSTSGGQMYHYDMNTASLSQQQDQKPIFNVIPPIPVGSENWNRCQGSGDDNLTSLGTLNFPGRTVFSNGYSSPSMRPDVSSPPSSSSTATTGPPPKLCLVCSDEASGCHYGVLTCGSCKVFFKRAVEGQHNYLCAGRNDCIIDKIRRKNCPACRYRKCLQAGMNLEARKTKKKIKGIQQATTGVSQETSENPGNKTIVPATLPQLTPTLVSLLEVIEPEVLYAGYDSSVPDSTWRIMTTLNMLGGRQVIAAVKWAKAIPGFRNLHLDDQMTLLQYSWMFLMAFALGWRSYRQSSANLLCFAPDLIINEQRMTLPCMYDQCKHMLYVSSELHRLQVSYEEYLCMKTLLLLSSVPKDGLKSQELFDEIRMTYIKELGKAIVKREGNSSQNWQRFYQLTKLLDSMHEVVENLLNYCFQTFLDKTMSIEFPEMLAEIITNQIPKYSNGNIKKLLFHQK
Assay: qHTS assay for small molecule agonists of glucocorticoid receptor signaling (AID 588532)
Conditions: HeLa MMTV-bla, beta-lactamase ratio, agonist, 18 h; hits give high values; percent of dexamethasone control, DMSO zero
From the text: NIH Chemical Genomics Center [NCGC] U.S. Environmental Protection Agency [EPA] National Institutes of Environmental Health Sciences [NIEHS] National Toxicology Program [NTP] NCGC Assay Overview The Glucocorticoid receptor (GR), a nuclear receptor subfamily member and its natural ligands includes […] etc. The GR is a validated drug target for inflammation. GR ligands such as dexamethasone are clinically available as anti-inflammatory drugs. Glucocorticoids implicate role in carbohydrate, protein and lipid metabolisms and programmed cell death. They are also a component of many chemotherapy regimens for the treatment of leukemias, lymphomas, and myelomas because of their role in the induction of apoptosis.
NCGC Assay Protocol Summary Using a beta-lactamase reporter-gene under control of glucocorticoid response element (GRE), a cell-based assay [CellSensor MMTV-bla HeLa cell line assay developed by Invitrogen] was used to measure GR ligands signaling. CellSensor MMTV-bla HeLa cells were used with assay medium containing 1% charcoal/dextran treated FBS, 0.1 mM NEAA, 1 mM sodium pyruvate and 25mM HEPES. The assay was performed in clear bottom black Greiner 1536-well plates. Dexamethasone and Mifepristine were used in the screen as agonist and antagonist positive controls respectively. Library compounds were measured for their ability to stimulate the reporter gene activity. Compounds were screened in a titration series in 1536-well format. The fluorescence intensity (405 nm excitation, 460/530 nm emission) was measured using an EnVision plate reader. Data was normalized relative to Dexamethasone control (0.1 uM, 100%), and DMSO only wells (basal, 0%). Concentration-response titration points for each compound were fitted to the Hill equation yielding concentrations of half-maximal stimulation (EC50) and maximal response (efficacy) values. qHTS protocol for GR beta-lactamase assay in agonist mode [Step] [Parameter] [Value] [Description] 1. Reagent; 6 uL; 1500 cells/well 2. Incubation; 37 C for 3-5 hrs 3. Compounds; 23 nL; 0.59 nM to 92 uM 4. Controls (Dexamethasone); 23 nL, - One column with dose response, start 4.6uM, 1:3 dilutions in duplicates - Final concentrations of 0.1 uM and 2 nM in two columns 5. Incubation; 37 C for 18 hrs 6. Detection reagent; 1 uL of CCF4-dye 7. Incubation; RT for 2 hrs 8. Detection; Fluorescence; Envision plate reader

SMILES | activation
O=[N+]([O-])c1ccccc1CCO | 3.95%
CSCCC=O | -3.21%
CC(O)CC(C)O (stereo not given) | 0.893%
CCCCC(CC)COCC1CO1 (stereo not given) | -12.2%
C=Cc1ccccn1 | -3.05%
CCOC(=O)OCC | -5.65%
O=[N+]([O-])c1ccc(CCO)cc1 | -5.66%
CC(C)CCOC(=O)/C=C/c1ccccc1 | -0.0444%
COC(=O)CCCC(=O)OC | -5.32%
CCN(C(=O)N(CC)c1ccccc1)c1ccccc1 | -1.59%
O=C1CCCCC1 | -2.34%
c1ccc2c(c1)ccc1ncccc12 | -5.6%
CC(=O)Nc1ccccc1C | -4.6%
CCCCCCCCC | -2.92%
O=[N+]([O-])c1cc(C(F)(F)F)ccc1Cl | -0.113%
Nc1cc(Cl)c(N)c(Cl)c1 | 0.447%
C1COC1 | 0.529%
Cc1ccc2ncccc2c1 | 6.61%
CC(=O)OC(C)C | 0.131%
Cc1ccc(C)c(N)c1 | -8.67%

SMILES | activation
COc1ccc(N)c(OC)c1 | 4.84%
Cc1ccc2cccnc2c1 | -3.65%
CCC(C)(C)C | -3.95%
Nc1nc(-c2ccccc2)cs1 | 1.27%
Nc1cc(Cl)c([N+](=O)[O-])cc1O | -1.56%
CCCCCCO | -1.01%
CCOc1cc(OCC)c(C(C)=O)cc1OCC | -0.956%
CC(C)(O)CCC(C)(C)O | -3.83%
O=[N+]([O-])c1ccc(NCCO)c(OCCO)c1 | 5.48%
O=C(O)c1ccccc1C(=O)O | -4.91%
O=C(O)/C=C/C(=O)O | 27.1%
COc1cccc(N)c1 | 1.73%
CCCCC(CC)COC(=O)CCCCC(=O)OCC(CC)CCCC (stereo not given) | 0.342% and 3.17%
Cc1ccc(S(=O)(=O)NC2CCCCC2)cc1 | -3.36%
CC/C=C1/OC(=O)c2ccccc21 | -3.66%
CC(C)(O)C(=O)O | 5.7%
FC(F)(F)c1ccccc1Cl | 6.11%
CC(=C/C=C/C(C)=C/C=C/C=C(C)/C=C/C=C(C)/C=C/C(=O)O)/C=C/C(=O)O | -6.11%
CC(=O)OCCC(C)C | 4.89%
Cc1ccc(Cl)cc1 | -1.4%
